Our source for the growth values is PubChem BioAssay (NCI).

SMILES strings stand for the structures. About 83,000 compounds went through this panel and 20% of them were active in at least one assay; those are over-represented in the sample as a whole.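 Growth was measured after 48 h exposure to one concentration of compound in 96-well plates. Values under 10 count as active.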 The source made the active and inactive calls.

This assay relates to NCI-H522 lung. Put plainly: NCI-60 one-dose screen, 48 h (100 = growth as untreated, 0 = no growth, -100 = all killed). The note with it: 10 µM unless noted. On the procedure:
Growth inhibition of the NCI-H522 human Non-Small Cell Lung tumor cell line is measured as a screen for anti-cancer activity. Cells are grown in 96 well plates and exposed to the test compound for 48 hours. Compounds are tested at a single concentration, which is 10^-5 M for most compounds. The reported endpoint is percent growth (GI% or GIPRCNT), where numbers from 0 - 100% represent growth inhibition, and numbers from -100% - 0 represent cell death. For example, a value of 40 represents 60% growth inhibition. A value of 0 means no net growth occurred over the course of the experiment. A value of -40 indicates 40% of cells at the beginning of the experiment died by the end of the experiment. A value of -100 means all cells are dead at the end of the experiment.
NCI-60 Human Tumor Cell Lines Screen was performed using the standard one-dose NCI protocol, which is described in more detail at https://dtp.cancer.gov/discovery_development/nci-60/default.htm.
Compounds with GIPRCNT values below 10 were considered active. Activity score was based on GIPRCNT using the following formula: […]
Score is 0 for GIPRCNT values of 100 or above, 50 for GIPRCNT values of 0, and 100 for GIPRCNT values of -100.
In the case of `Nc1cc(C(=O)O)cc(-n2c(O)c(C=C3N=c4ccccc4=N3)sc2=S)c1`, the growth is 92.7% (inactive). The figure for `COc1ccc(-c2cn(Cc3cc4ccccc4s3)nn2)cc1OCCN1CCCCC1` is 91.7% (inactive). The figure for `O=C(CN1C(=O)S/C(=C\C(Cl)=C\c2ccccc2)C1=O)NC1CCS(=O)(=O)C1` (stereo not given) is 34.2% (inactive).

On to `c1ccc(Nc2nc3c(s2)CCc2c[nH]cc2-3)nc1`, for which the growth is -49.9% (active).

For `C/C=C1/CN(CCCCC)CC[C@H]1C(=O)c1cc2ccccc2[nH]1`, the growth was 88.1% (inactive).

On to `CCOC(=O)NCCCC(=O)NCCc1ccccc1`, for which the growth was 106% (inactive).

Take `O=C1c2cccnc2C(=O)c2c1c(C(=O)OCCc1ccccn1)c1ccccn21`: the growth is -50.4% (active).

In the case of `CCOC(=O)c1nnn(Cc2cc(=O)oc3ccc(O)cc23)c1C`, the growth was 97.1% (inactive). As to `CNC(=O)c1cc(Oc2ccc3c(c2)sc2nc(-c4cc(C(F)(F)F)cc(C(F)(F)F)c4)cn23)ccn1`, the growth is 35% (inactive). With `C#Cc1cccc(Nc2ncnc3cc(NC(=O)CCl)ccc23)c1`, the growth is -66% (active). Regarding `COc1ccc(C2CC(c3ccccc3)=NN2C(=O)c2cc(OC)c(OC)c(OC)c2)cc1O` (stereo not given), the growth was -3.83% (active).

`N[C@@H]1CCC[C@H]1NCCCCN1C(=O)c2cccc3cc([N+](=O)[O-])cc(c23)C1=O`: the growth was 40.6% (inactive). With `Cc1cc(O)cc(-c2nn(C)cc2-c2cc(N3CCOCC3)nc(-c3cccnc3)n2)c1`, the growth is 13.1% (inactive). In the case of `COC12C=C/C(=C(/C(=O)OCc3cncnc3)C(=O)CCCCCCCCC3(OC)C=C/C(=C(/C(=O)OCc4cncnc4)C(=O)CCCCCCCC1)O3)O2`, the growth is -33.8% (active). With `COc1ccc(-c2cc(C(=O)N3N=C(c4ccc(N)cc4)CC3c3ccc(Cl)cc3)c3ccccc3n2)cc1` (stereo not given), the growth is -3.25% (active). Under `O=c1oc2ccccc2cc1-c1nn(-c2ccccc2)cc1-c1nn[nH]n1` stands 94.6% (inactive); under `Fc1ccc2[nH]cc(-c3nc(-c4c[nH]c5c(Cl)nccc45)cs3)c2c1`, 16.7% (inactive); under `Nc1cccc(-c2ccc(COc3ccc(CC4SC(=O)NC4=O)cc3)cc2)c1` (stereo not given), 29.7% (inactive). Turning to `COC1C(O)CC(OC2CC(OC3CC(O[C@@H]4C(=O)c5c(cc6cc(OC7CC(OC8CC(O)C(O)C(C)O8)C(O)C(C)O7)c(C)c(O)c6c5O)CC4[C@H](OC)C(=O)O)OC(C)C3O)OC(C)C2O)OC1C` (stereo not given in full), the growth is -13.7% (active).

Regarding `CC(C)Cc1nc(Nc2ccccc2)[nH]c(=O)c1C#N`, the growth is 17.3% (inactive).

As for `CSc1ccc2c3c(n(C[C@H](O)CO)c(=O)c2c1)-c1ccccc1C3=O`, the growth was 43.7% (inactive).

`COCCOC(C)C(/C=N/NC(N)=S)=N/NC(N)=S` (stereo not given): the growth is 94.5% (inactive). Under `COc1cc(/C=C2\C(=O)N(CCCOc3cc(O)c4c(=O)cc(-c5ccccc5)oc4c3)c3ccccc32)cc(OC)c1O` stands 36.4% (inactive). The figure for `COc1ccc(Cl)cc1Nc1nc(C(F)(F)F)ccc1C(=O)N/N=C/c1ccc([N+](=O)[O-])cc1` is -8.55% (active); for `COc1ccc(C/C(C)=C(\c2ccc(O)cc2)c2ccc(OCCN3CCCCC3)cc2)cc1` it is 87.7% (inactive).

Consider `C=C1C(=O)O[C@H]2[C@H]1CC/C(COC(=O)C(=O)c1c[nH]c3ccc(Cl)cc13)=C\CC[C@@]1(C)O[C@@H]21`, for which the growth was -48.4% (active). For `O=C1Nc2ccc(Cl)cc2/C1=C/c1ccc[nH]1`, the growth is 71.4% (inactive). Under `COc1ccc(C2[C@@H](Cl)C(=O)N2c2cc(OC)c(OC)c(OC)c2)cc1Cl` (stereo not given in full) stands -28.7% (active); under `COc1cc2c(c(OC)c1OC)CCC(c1cccc(C(=O)Nc3ccc(Br)cc3)c1)O2` (stereo not given), 48.8% (inactive); under `COc1ccccc1S(=O)(=O)Nc1ccc2c3c(cc(CCC(=O)NCCCCNc4cccc5c4C(=O)N(C4CCC(=O)NC4=O)C5=O)cc13)C(=O)N2C` (stereo not given), 26.2% (inactive). The figure for `CCCN(CCSSCCNc1nc(N(C)O)nc(N(C)O)n1)c1nc(N(C)O)nc(N(C)O)n1` is 65.1% (inactive).

As for `C=C1CC[C@@H]2C(C)(C)[C@H](O)CC[C@@]2(C)[C@@H]1COc1ccc2ccc(=O)oc2c1`, the growth is 32.8% (inactive).

Take `Cc1c2ccccc2nc2cc3c(cc12)[C@H]1CC[C@]2(C)C(=O)CC[C@H]2[C@@H]1CC3`: the growth was 81.6% (inactive).

In the case of `COc1ccc(-c2cc(C(=O)N3N=C(c4ccc(N)cc4)CC3c3ccc(Cl)cc3)c3cc(OC)ccc3n2)cc1` (stereo not given), the growth was 44.9% (inactive).

For the compound `O=C(CCCCCCCC(=O)N1CCCCC1)N1CCCCC1`, the growth is 88.8% (inactive).

`O=[N+]([O-])c1ccccc1Sc1ccccc1[N+](=O)[O-]`: the growth was 87.8% (inactive). Under `O=C(Nc1ccc(Oc2cccc(Cl)c2)c(Cl)c1)c1cccnn1` stands 73.6% (inactive).

`Cc1ccc(S(=O)(=O)N2CCCN(c3nc(-c4ccccc4)nc4nc(-c5ccccc5)oc34)CC2)cc1`: the growth is 83.6% (inactive). In the case of `CCOC(=O)/C=C1\S/C(=N\Nc2cc(=O)[nH]c3ccc(Br)cc23)N(c2ccccc2)C1=O`, the growth is 31.4% (inactive). Under `COc1cc(/C=C/C(=O)c2cccc(-n3cc(-c4ccc(Cl)cc4)[nH]c3=O)c2)ccc1O` stands 23.4% (inactive).
